According to PubChem BioAssay (NCATS):
Records with an inconclusive call do not appear. Entries that show only a call come without a potency. Activity calls are given as the source filed them. Calls follow the shape of the dose curve; as a rule, active = well fitted curve in the direction sought with a large enough effect; inconclusive = small, poorly fitted or top-dose-only effect, or another doubt; inactive = no such curve, though single readings can be large; an effect the other way counts as inactive or inconclusive.

Experiments:
[1] = qHTS of pediatric cancer cell lines to identify multiple opportunities for drug repurposing: Primary screen for OHS-50 cells (AID 1347103); also: nearly all actives have a fitted effect of over 40% in size; also: potency is read from the fitted curve at half-maximal effect
Method in brief: (§1)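 Cells (500-1,000/well) rested 5 h, then received compounds for 48 h; metabolically active cells were measured by CellTiter-Glo luminescence. Final concentrations spanned up to 46 µM (MIPE, 11-point) or 0.59 nM-46 µM (NPC, 8-point) in primary screens, 11-point in follow-ups.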

[2] = qHTS of pediatric cancer cell lines to identify multiple opportunities for drug repurposing: Primary screen for MG 63 (6-TG R) cells (AID 1347105); also: nearly all actives have a fitted effect of over 50% in size; also: potency is read from the fitted curve at half-maximal effect
Method in brief: (§2)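 Viability was measured as metabolically active cells after 48 hours of treatment, read by CellTiter-Glo luminescence. Compounds were tested at multiple final concentrations, giving concentration-response curves.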

[3] = qHTS of pediatric cancer cell lines to identify multiple opportunities for drug repurposing: Primary screen for control Hh wild type fibroblast cells (AID 1347106);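 also: series mostly up to about 46 µM; a drop in luminescence marks cytotoxicity and a rise apparent proliferation; nearly all actives have a fitted effect of over 55% in size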
Method in brief: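 Cells (500-1,000/well) in growth media were settled 5 h at 37 degrees C, then given compounds for 48 h. Viability was read as CellTiter-Glo luminescence. Primary runs used MIPE at 11 points (0.78 nM-46 µM) and NPC at 8 points (0.59 nM-46 µM); follow-ups used 11 points.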

[4] = qHTS of pediatric cancer cell lines to identify multiple opportunities for drug repurposing: Primary screen for Rh18 cells (AID 1347102); also: nearly all actives have a fitted effect of over 65% in size
Method in brief: (§3)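 Viability after 48 h compound treatment at 37C, 500-1,000 cells/well, read as ATP luminescence with CellTiter-Glo. Primary screens used 11-point (MIPE, 0.78 nM-46 µM) or 8-point (NPC, 0.59 nM-46 µM) final concentrations; follow-up screens used 11-point dilutions.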

[5] = qHTS of pediatric cancer cell lines to identify multiple opportunities for drug repurposing: Primary screen for Rh30 cells (AID 1347107); also: nearly all actives have a fitted effect of over 75% in size; also: potency is read from the fitted curve at half-maximal effect
Method in brief: as §3

[6] = qHTS of pediatric cancer cell lines to identify multiple opportunities for drug repurposing: Primary screen for RD cells (AID 1347104); also: nearly all actives have a fitted effect of over 55% in size; also: potency is read from the fitted curve at half-maximal effect
Method in brief: as §2

[7] = qHTS of pediatric cancer cell lines to identify multiple opportunities for drug repurposing: Primary screen for Rh41 cells (AID 1347108); also: nearly all actives have a fitted effect of over 70% in size; also: potency is read from the fitted curve at half-maximal effect
Method in brief: as §2

[8] = qHTS of pediatric cancer cell lines to identify multiple opportunities for drug repurposing: Primary screen for BT-12 cells (AID 1347101); also: nearly all actives have a fitted effect of over 25% in size; also: potency is read from the fitted curve at half-maximal effect
Method in brief: as §1

| Structure (SMILES) | Potency [1] | Potency [2] | Potency [3] | Potency [4] | Potency [5] | Potency [6] | Potency [7] | Potency [8] |
| --- | --- | --- | --- | --- | --- | --- | --- | --- |
| CCOC(=O)c1c(CSc2ccccc2)n(C)c2cc(Br)c(O)c(CN(C)C)c12 | 27.3 µM (active) | inactive | inactive | – | – | – | – | – |
| CC=C(C(=CC)c1ccc(O)cc1)c1ccc(O)cc1 | 27.3 µM (active) | 18.7 µM (active) | inactive | inactive | inactive | – | – | – |
| CO[C@H]1/C=C\O[C@@]2(C)Oc3c(C)c(O)c4c(O)c(c5c(nc6cc(C)ccn65)c4c3C2=O)NC(=O)C(C)=CC=C[C@H](C)[C@H](O)[C@@H](C)[C@@H](O)[C@@H](C)[C@H](OC(C)=O)[C@H]1C | – | inactive | inactive | – | – | inactive | inactive | – |
| CCCCC[C@H](O)C=C[C@H]1[C@H](O)CC(=O)[C@H]1CCCCCCC(=O)O | inactive | inactive | inactive | inactive | inactive | – | – | – |
| COc1c(C)c2c(c(O)c1CC=C(C)CCC(=O)OCCN1CCOCC1)C(=O)OC2 | – | – | – | inactive | inactive | – | inactive | 1.93 µM (active) |
| CCOC(=O)[C@H]1O[C@H]1C(=O)N[C@@H](CC(C)C)C(=O)NCCC(C)C | inactive | inactive | inactive | – | – | – | – | inactive |
| C=CCc1cccc(C=NNC(=O)CN2CCN(Cc3ccccc3)CC2)c1O | 7.69 µM (active) | 18.7 µM (active) | inactive | – | – | 16.6 µM (active) | 18.7 µM (active) | 24.3 µM (active) |
| CN(C)N=Nc1nc[nH]c1C(N)=O | – | – | inactive | inactive | – | inactive | inactive | – |
| O=C(Nc1ccc(OC(F)(F)F)cc1)c1sccc1NCc1ccnc2ccccc12 | – | inactive | inactive | inactive | inactive | – | – | – |
| O=C(CC12CC3CC(CC(C3)C1)C2)Nc1cccc2nc(NCCNCCO)ccc12 | 27.3 µM (active) | 14.8 µM (active) | – | inactive | – | 33.2 µM (active) | inactive | – |
| COc1ccc(-c2nc3ccc(C4=NNC(=O)CC4C)cc3[nH]2)cc1 (stereo unspecified) | – | – | inactive | – | inactive | – | – | – |
| O=C(O)c1ccc(O)c2ncc(N3CCOCC3)cc12 | 24.3 µM (active) | – | – | inactive | – | – | 18.7 µM (active) | – |
| CC(=O)NCCC(=O)N[C@@H](CCC(N)=O)C(=O)N[C@@H](CO)C(=O)N[C@@H](CCC(N)=O)C(=O)N[C@@H](CCC(N)=O)C(=O)N[C@H](C(=O)N[C@@H](Cc1ccccc1)C(=O)N[C@]1(C)CCCCCCC=CCCC[C@@](C)(C(=O)N[C@@H](CCC(N)=O)C(=O)N[C@@H](CC(N)=O)C(N)=O)NC(=O)[C@H](CC(C)C)NC(=O)[C@H](CC(C)C)NC(=O)[C@@H](CCCNC(=N)N)NC(=O)[C@H](Cc2c[nH]c3ccccc23)NC(=O)[C@H](CC(C)C)NC(=O)[C@H](CC(N)=O)NC1=O)[C@H](C)O | inactive | inactive | inactive | inactive | – | – | 18.7 µM (active) | – |
| CO[C@@H]1C(N(C)C(=O)c2ccccc2)C[C@H]2O[C@]1(C)n1c3ccccc3c3c4c(c5c6ccccc6n2c5c31)C(=O)NC4=O (stereo partly specified) | inactive | 1.48 µM (active) | – | – | inactive | – | inactive | – |
| Clc1ccc(C2(c3ccc(-c4cn[nH]c4)cc3)CCNCC2)cc1 | – | 5.9 µM (active) | inactive | – | – | 26.4 µM (active) | – | inactive |
| Cc1ccc(C2=Nc3ccc(Cl)cc3OC2)cc1 | inactive | inactive | inactive | inactive | – | – | – | – |
| CN(C)c1ccccc1CN1CCCN(Cc2ccccc2N(C)C)C1c1ccncc1 | 27.3 µM (active) | inactive | inactive | – | inactive | 26.4 µM (active) | – | – |
| N#Cc1ccc(Oc2ccc3c(c2)COB3O)cc1 | – | inactive | inactive | inactive | inactive | inactive | inactive | – |
| Cc1cc(OCCCS(C)(=O)=O)cc(C)c1-c1cccc(COc2ccc3c(c2)OC[C@H]3CC(=O)O)c1 | – | inactive | inactive | inactive | – | – | – | – |
| C[C@@H]1CCO[C@H]2Cn3cc(C(=O)NCc4ccc(F)cc4F)c(=O)c(O)c3C(=O)N12 | – | inactive | inactive | – | – | inactive | – | – |
| CC(C)(O)CC(=O)NCCn1ccc2ncnc(Nc3ccc(Oc4cccc(C(F)(F)F)c4)c(Cl)c3)c21 | 30.6 µM (active) | – | inactive | – | – | 18.7 µM (active) | – | – |
| C=CC(=O)Nc1cccc(Sc2nc(Nc3ccc(N4CCN(C)CC4)cc3)ncc2Cl)c1 | 27.3 µM (active) | – | inactive | – | – | – | – | – |
| CN(C(Cc1ccc(OS(=O)(=O)c2cccc3cnccc23)cc1)C(=O)N1CCN(c2ccccc2)CC1)S(=O)(=O)c1cccc2cnccc12 (stereo unspecified) | 13.7 µM (active) | 14.8 µM (active) | – | – | inactive | – | – | – |
| CCCCC[C@H](O)C=C[C@H]1[C@H](O)CC(=O)[C@H]1CC=CCCCC(=O)O | inactive | inactive | inactive | inactive | inactive | inactive | inactive | – |
| COc1ccc2nc3cc(Cl)ccc3c(Nc3cc(CN4CCCC4)c(O)c(CN4CCCC4)c3)c2n1 | – | inactive | inactive | inactive | inactive | – | inactive | – |
| C[C@H](c1ccc(F)cc1CCCC(=O)O)N(c1cc(F)ccc1F)S(=O)(=O)c1ccc(Cl)cc1 | – | – | inactive | – | 14.8 µM (active) | – | – | inactive |
